Assay [1] in a line: blockers of polyQ-driven CASP3 activation – cell-based (AID 1583). The conditions noted are these: polyglutamine-induced caspase-3 activation, cell assay; stronger effect = higher value;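 tested at 10 µM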.
A short description of assay [2]: yeast 75Q aggregation reduction – 75Q-TubU reporter (AID 1593). The conditions noted are these: Yeast 75Q polyglutamine aggregation reporter.
Assay [3] is described as follows: restoration of touch response, mutant HTT neurons – whole organism, C. elegans mechanosensory neurons, N-terminal huntingtin (AID 1599). The conditions noted are these: C. elegans polyQ-huntingtin mechanosensory neurons, stronger effect = higher value.
A short description of assay [4]: blockers of cytochrome c efflux from mitochondria – biochemical, purified mitochondria (AID 1603).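 Further: mouse liver mitochondria challenged with calcium chloride; signal normalized to the plate average as 100%.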 Conditions: stronger effect = lower value.
A short description of assay [5]: polyglutamine aggregate formation blockers (AID 1604). The conditions noted are these: polyglutamine-induced protein aggregation inhibition assay; stronger effect = higher value; tested at 2.5 µM.
The nature of assay [6]: glutamate transport activators, MN-1 cells, MN-1 cell line (AID 1612).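 Further: tested at 1 µM final; 0% = mean of DMSO vehicle wells on each plate; positive means more glutamate uptake than control and negative means less.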 Conditions: MN-1 motor neuron cells, stronger effect = higher value.
Assay [7] in a line: 75Q-TubH aggregate inhibition, S. cerevisiae, yeast (AID 1616). The conditions noted are these: S. cerevisiae 75Q-TubH polyglutamine aggregation suppression; stronger effect = higher value.
A short description of assay [8]: compounds altering viability of human ES cells (AID 493140).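 Further: cells exposed to compounds for four days before counting.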 Conditions: human embryonic stem cell survival screen; stronger effect = higher value.
A short description of assay [9]: signal quenchers or enhancers, Cy5 substrate/SSB – biochemical, NIH Clinical Collection, E. coli SSB, artefact control for HCV NS3 helicase inhibitor project (AID 743268). The conditions noted are these: Cy5-oligo bound E. coli SSB, fluorescence interference.
Assay [10] has as its system Hepatitis C virus NS3 helicase. Briefly: blockers of NS3h binding to DNA – biochemical, fluorescence polarization, NIH Clinical Collection, primary screen (AID 743270). The conditions noted are these: NS3 helicase binding to Cy5-dT15 DNA, stronger effect = higher value, concentration not given here. In general terms: In fluorescence polarisation assays a small probe gives low polarisation when free and higher when bound to something large.

Assay [11] deals with Single-stranded DNA-binding protein (Escherichia coli (strain K12)) (UniProt P0AGE0). Briefly: SSB-ssDNA binding inhibitors – biochemical, fluorescence polarization, NIH Clinical Collection, counter-screen for HCV NS3 helicase inhibitor project (AID 743271; in the data active means inhibition above about 28%). Conditions: E. coli SSB-DNA binding, stronger effect = higher value, concentration not given here.
Assay [12] in a line: compounds distorting NS3 helicase fluorescence signal – biochemical, NIH Clinical Collection, artefact control for HCV NS3 helicase inhibitor project (AID 743272).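 Further: HCV NS3 helicase with a Cy5 labelled single stranded DNA probe.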 The conditions noted are these: fluorescence interference counterscreen, HCV NS3 helicase assay; stronger effect = lower value.
A short description of assay [13]: modulation of C. elegans fzo-1 (AID 1259413).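 Further: fzo-1 mutant C. elegans worms in liquid wells.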 The conditions noted are these: C. elegans fzo-1 modulator screen, mean read-out; stronger effect = higher value.
Assay [14] concerns the target Mitogen-activated protein kinase 7 (Homo sapiens) (UniProt Q13164). As to the kind of experiment: Gal4-ERK5 driven luciferase induction – cell-based, HTS, primary screen (AID 1508626;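 active means luciferase signal above three times the same-plate solvent-only control wells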;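 further: luciferase driven by Gal4-ERK5 fusion binding five Gal4 sites before minimal TATA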). The conditions noted are these: HeLa Gal4-ERK5 transactivation, 18 h, at 5 µM, stronger effect = higher value.
Assay [15] in a line: galactose survival enhancers in mitochondrial complex I cybrids – cell-based, galactose medium, ATP luminescence, primary screen (AID 1645843;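 active means z-score of at least 1.8 in each of two replicates, scored against plate mean and spread of sample wells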;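 further: positive z means more ATP and so rescue of galactose-driven cybrid death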). Conditions: complex I mutant cybrid cells, 72 h, stronger effect = higher value.
The subject of assay [16] is R275C/beta1. As to the kind of experiment: BK channel mutant inhibitors and activators – cell-based, U2OS BacMam, thallium flux, beta subunits, selectivity assay, profiling panel (AID 1259406;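 active means thallium flux through the channel raised or lowered by more than 3 SD from vehicle-only wells, actives on both sides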;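 further: initial slope of Thallos dye fluorescence rise after thallium is added; log ratio against the mean of 0.3% DMSO vehicle wells on the same plate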). The conditions noted are these: U2OS BacMam BK variants, at 30 µM.
In assay [17] the test system is R275C/beta2Delta. Described as above. Conditions: U2OS BacMam BK variants, at 30 µM.
Assay [18] relates to R275C/beta4. The assay is described as above. Conditions: U2OS BacMam BK variants, at 30 µM.
Assay [19] has as its system R275C/Slo1WT/beta2. The description is as above. The conditions noted are these: U2OS BacMam BK variants, at 30 µM.

“And” between values parts separate entries of the source, which are not always exact repeats. Equal entries are not always repeated. For some assays here: Potency and affinity values are given separately. The source made the active and inactive calls. Unless noted, how the calls were made is not given here.

This is an account of results in PubChem BioAssay.

What is called inhibition is the relative decrease from the control value, in per cent.

Mitogen-activated protein kinase 7 (Homo sapiens), sequence (Q13164 whole entry, looked up, the tested form may be a part): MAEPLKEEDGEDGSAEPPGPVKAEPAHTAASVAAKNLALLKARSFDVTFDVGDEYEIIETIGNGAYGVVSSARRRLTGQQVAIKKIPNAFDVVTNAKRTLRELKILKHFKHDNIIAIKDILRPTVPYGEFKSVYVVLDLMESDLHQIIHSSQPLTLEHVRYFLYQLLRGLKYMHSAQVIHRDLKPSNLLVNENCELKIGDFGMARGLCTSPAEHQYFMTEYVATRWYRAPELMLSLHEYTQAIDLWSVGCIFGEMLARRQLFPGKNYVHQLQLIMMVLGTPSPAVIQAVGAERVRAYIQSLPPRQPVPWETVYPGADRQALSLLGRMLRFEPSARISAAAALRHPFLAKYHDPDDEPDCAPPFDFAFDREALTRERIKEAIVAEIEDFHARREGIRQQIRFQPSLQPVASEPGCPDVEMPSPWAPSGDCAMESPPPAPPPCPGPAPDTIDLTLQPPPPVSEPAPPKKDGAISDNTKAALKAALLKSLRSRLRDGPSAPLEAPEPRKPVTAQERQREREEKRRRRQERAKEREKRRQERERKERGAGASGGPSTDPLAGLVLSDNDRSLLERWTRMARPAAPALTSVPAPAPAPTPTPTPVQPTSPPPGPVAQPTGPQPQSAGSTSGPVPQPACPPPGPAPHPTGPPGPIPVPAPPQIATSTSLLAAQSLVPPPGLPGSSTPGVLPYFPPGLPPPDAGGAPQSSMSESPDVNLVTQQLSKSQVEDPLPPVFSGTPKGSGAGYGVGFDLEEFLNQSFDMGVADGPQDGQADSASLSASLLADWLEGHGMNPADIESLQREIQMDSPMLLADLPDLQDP

Turning to `CN(C)CCOC(C)(c1ccccc1)c1ccccn1` (configuration not stated), the figures for the inhibition in assay [1], in [10] and in [11] were 9.79%, -0.4% (inactive) and -0.87% (inactive), respectively. The same molecule showed a score in assay [2] of 1.23. Also, in assay [3], the rescue above control was -5.3. Further, the cytochrome c release ratio in assay [4] was found to be 0.7. The inhibition of aggregation in assay [5] amounted to 77%. Also, in assay [6], the glutamate uptake change turned out to be 7.08%. Moreover, in assay [7], the aggregation suppression score came to 1.46. Moreover, the survival in assay [8] was 6.42 (inactive). The fluorescence ratio in assay [9] is 1.04 (inactive); in assay [12], 1.06 (inactive). Besides, in assay [13], the mean signal is 230 (inactive). In [14], the luciferase signal is 124 AU (inactive). For the same molecule, the z-score in [15] was 0.14 (inactive) and -0.05 (inactive) and 0.35 (inactive). In addition, the log fold change Tl+ flux in assay [16] was -0.0059 (inactive); in assay [17] it was -0.00567 (inactive); in assay [18] it was 0.0164 (inactive); in assay [19], 0.0279 (inactive).
For `NS(=O)(=O)c1cc2c(cc1C(F)(F)F)NCNS2(=O)=O`, the inhibition in assay [1] was -8.77%; in assay [10], -3.18% (inactive); in [11] it was -0.48% (inactive). In assay [2], this molecule registered a score of 1.38. The rescue above control in [3] was -10.8. Besides, the cytochrome c release ratio in assay [4] was 0.95. Further, the inhibition of aggregation in assay [5] amounted to 91.6%. In assay [6], the glutamate uptake change was -18.5%. This molecule showed an aggregation suppression score in [7] of 1.31. Further, in [8], the survival was 23.1 (inactive). The fluorescence ratio in assay [9] is 1.02 (inactive); in assay [12], 0.93 (inactive). Also, the mean signal in [13] was 224 (inactive). The luciferase signal in assay [14] was 40 AU (inactive). Also, the z-score in assay [15] was 1.47 (inactive). Besides, the log fold change Tl+ flux in assay [16] is -0.0725 (inactive); in [17], 0.0545 (inactive); in assay [18] it was 0.0202 (inactive); in assay [19] it was 0.0133 (inactive).
Consider `CSc1ccc2c(c1)N(CCC1CCCCN1C)c1ccccc1S2` (configuration not stated), for which the results for the inhibition in assay [1], in [10] and in assay [11] were 43.3%, -5% (inactive) and 0.29% (inactive), respectively. The score in assay [2] worked out at 0.94. Moreover, in assay [3], the rescue above control worked out at 0. The cytochrome c release ratio in [4] stood at 0.4. Moreover, in assay [5], the inhibition of aggregation stood at 7.32%. For the same molecule, in assay [6], the glutamate uptake change was -2.39%. The aggregation suppression score in assay [7] worked out at 0.91. The survival in assay [8] was 2.08 (inactive). The fluorescence ratio in [9] is 1.05 (inactive); in assay [12], 0.85 (inactive). Also, the mean signal in assay [13] is 275 (inactive). The luciferase signal in [14] was 40 AU (inactive). The z-score in assay [15] is -1.38 (inactive) and -1.5 (inactive) and -2.41 (inactive). For the same molecule, the log fold change Tl+ flux in [16] was 0.517 (active); in assay [17] it was -0.136 (active); in assay [18], 0.753 (active); in assay [19], -0.146 (active).
`c1ccc2c(c1)CCCC2C1=NCCN1` (configuration not stated): the values for the inhibition in [1], in [10] and in assay [11] were -4.42%, -4.09% (inactive) and -0.48% (inactive), respectively. This molecule also came in with a score in [2] of 1.43. The molecule further displayed a rescue above control in assay [3] of 7.66. The cytochrome c release ratio in assay [4] was 0.63. The molecule also had an inhibition of aggregation in [5] of 56.8%. The glutamate uptake change in assay [6] worked out at 6.14%. This molecule returned an aggregation suppression score in assay [7] of 1.06. For the same molecule, the survival in [8] was 6 (inactive). Besides, the fluorescence ratio in assay [9] was 0.97 (inactive); in [12], 0.93 (inactive). Besides, in assay [13], the mean signal is 221 (inactive). Further, the luciferase signal in [14] is 44 AU (inactive). For the same molecule, the z-score in assay [15] was 0.18 (inactive) and 0.17 (inactive). For the same molecule, the log fold change Tl+ flux was -0.00185 (inactive) in assay [16], -0.0361 (inactive) in assay [17], 0.0129 (inactive) in assay [18] and 0.0141 (inactive) in assay [19].
`NC(=O)N1c2ccccc2C=Cc2ccccc21`: the inhibition in assay [1] was 9.92%; in assay [10], -3.18% (inactive); in assay [11], -3.53% (inactive). The score in assay [2] was 1.24. For the same molecule, the rescue above control in assay [3] is -11.1. Further, the cytochrome c release ratio in assay [4] came out at 1.51. The inhibition of aggregation in assay [5] was 83.1%. Also, in assay [6], the glutamate uptake change was -6.72%. The molecule also came in with an aggregation suppression score in assay [7] of 1.82. For the same molecule, the survival in assay [8] is 26.6 (inactive). Further, the figures for the fluorescence ratio in assay [9] and in assay [12] were 1.03 (inactive) and 1.04 (inactive), respectively. Also, the mean signal in [13] is 259 (inactive). Further, the luciferase signal in [14] was 36 AU (inactive). The z-score in [15] was 0.21 (inactive) and 0.34 (inactive) and 0.265 (inactive). The log fold change Tl+ flux in [16] is 0.00405 (inactive); in assay [17], 0.0457 (inactive); in assay [18] it was -0.0824 (inactive); in assay [19], -0.0474 (inactive).
`CC(C)NCC(O)c1cc(O)cc(O)c1` (configuration not stated): the values for the inhibition in assay [1], in assay [10] and in assay [11] were 11.6%, -5% (inactive) and -4.29% (inactive), respectively. Further, the score in assay [2] was determined as 1.21. Further, the rescue above control in assay [3] is -1.18. In [4], the cytochrome c release ratio is 0.62. The same molecule had an inhibition of aggregation in [5] of 83.9%. In [6], the glutamate uptake change is -18.3%. Moreover, in assay [7], the aggregation suppression score worked out at 1.15. Also, the survival in assay [8] was 10.4 (inactive). Also, the results for the fluorescence ratio in [9] and in assay [12] were 1.05 (inactive) and 1.02 (inactive), respectively. In addition, the mean signal in [13] was 261 (inactive). In assay [14], the luciferase signal is 92 AU (inactive). For the same molecule, the z-score in [15] is 0.07 (inactive) and 1.61 (inactive). In addition, the log fold change Tl+ flux in assay [16] was -0.038 (inactive); in [17], 0.0259 (inactive); in assay [18], 0.0475 (inactive); in [19] it was 0.0212 (inactive).
As for `CN(C)CCC=C1c2ccccc2CCc2ccccc21`, the inhibition in [1] was 5.08%; in [10], -7.73% (inactive); in assay [11], -2% (inactive). This molecule gave a score in [2] of 0.94. This molecule also gave a rescue above control in [3] of 17.6. Further, the cytochrome c release ratio in assay [4] was 1.57. In addition, the inhibition of aggregation in assay [5] is 70.5%. Besides, the glutamate uptake change in assay [6] was -1.53%. Also, the aggregation suppression score in assay [7] is 0.931. The survival in assay [8] is 7.08 (inactive). Moreover, the figures for the fluorescence ratio in assay [9] and in assay [12] were 0.94 (inactive) and 0.92 (inactive), respectively. For the same molecule, the mean signal in [13] was 243 (inactive). Besides, the luciferase signal in assay [14] was 36 AU (inactive). Besides, the z-score in [15] was -0.73 (inactive) and -1.31 (inactive). For the same molecule, the log fold change Tl+ flux in [16] is 0.106 (inactive); in [17] it was 0.128 (active); in assay [18], 0.135 (active); in assay [19], 0.00351 (inactive).
Regarding `C=C(CC)C(=O)c1ccc(OCC(=O)O)c(Cl)c1Cl`, the inhibition in assay [1] is 6.66%; in assay [10], -4.09% (inactive); in assay [11], 2.57% (inactive). In assay [2], the score amounted to 0.22. The molecule also had a rescue above control in assay [3] of 6.67. Besides, the cytochrome c release ratio in assay [4] was 0.63. The same molecule returned an inhibition of aggregation in assay [5] of 30.1%. In assay [6], the glutamate uptake change turned out to be 5.34%. This molecule also came in with an aggregation suppression score in assay [7] of 0.145. Also, the survival in [8] was 25.6 (inactive). Also, the fluorescence ratio in assay [9] was 2.96 (active); in [12], 0.9 (inactive). Further, the mean signal in assay [13] was 255 (inactive). Also, the luciferase signal in [14] is 64 AU (inactive). In addition, in assay [15], the z-score was -0.85 (inactive) and -0.03 (inactive). The log fold change Tl+ flux was 0.0596 (inactive) in assay [16], 0.0176 (inactive) in [17], -0.0645 (inactive) in [18] and 0.0108 (inactive) in assay [19].
